Test results reported in PubChem BioAssay.
The source made the active and inactive calls. Cut-off read from the data, not from the text of the source, unless noted: active = inhibition above about 36%; inactive = the rest.

Key:
[1] = target: Nuclear receptor coactivator 3 (Homo sapiens) (UniProt Q9Y6Q9); assay: SRC3 coactivator transcriptional activity inhibitors, confirmation, cell-based, luminescence, quadruplicate (AID 588792;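 active = mean inhibition over 43.08%, the solvent-only control mean plus 3 SD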;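 note: 0% = DMSO treated cells and 100% = gossypol at 36 µM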); conditions: HEK293 GAL4-SRC3 luciferase reporter, at 3.6 µM, active compounds read high
[2] = test system: transactivating tegument protein VP16 (Human herpesvirus 1), Gal4-VP16 luciferase reporter; assay: VP16 transactivation inhibitors, counter-screen for SRC3 inhibitor project, cell-based, luminescence, high throughput (AID 588794; in the data active = inhibition above about 30%); conditions: mammalian cells, VP16-driven luciferase reporter luminescence; at 3.6 µM; active compounds read high
[3] = target: Nuclear receptor coactivator 1 (Homo sapiens) (UniProt Q15788); assay: SRC1 coactivator transcriptional activity inhibitors, confirmation, cell-based, luminescence, quadruplicate (AID 588820;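 active = mean inhibition above 46.68%, the untreated control wells mean plus 3 SD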;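 note: 0% = DMSO wells and 100% = gossypol 36 µM treated wells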); conditions: HEK293 GAL4-SRC1 luciferase reporter, at 3.6 µM, active compounds read high
[4] = VP16 transactivation inhibitors, counter-screen for SRC1 inhibitor project, cell-based, luminescence, high throughput (AID 588824; in the data active = inhibition above about 25%); conditions: cell-based VP16 transactivation luciferase luminescence; at 3.6 µM; active compounds read high
[5] = StAR promoter reporter inhibitors, counter-screen for LRH-1 inverse agonist project, cell-based, luminescence, high throughput (AID 651611; in the data active = inhibition above about 28%); conditions: StAR promoter luciferase reporter counterscreen, at 3.6 µM, active compounds read high
[6] = target: Nuclear receptor subfamily 5 group A member 2 (Homo sapiens) (UniProt O00482); assay: LRH-1 (NR5A2) inverse agonists, retest, confirmation, cell-based, luminescence (AID 651613; in the data active = inhibition above about 42%;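 note: HEK293T cells co-transfected with LRH-1 and StAR promoter luciferase reporter; 0% = vehicle wells and 100% = parental cells lacking receptor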); conditions: cell-based LRH-1 luciferase reporter, inverse agonism; at 3.6 µM; active compounds read high
[7] = target: Steroidogenic factor 1 (Homo sapiens) (UniProt Q13285); assay: SF1 (NR5A1) inverse agonists, counter-screen for LRH-1 inverse agonist project, cell-based, luminescence, high throughput (AID 651614; in the data active = inhibition above about 44%;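 note: cells cotransfected with StAR promoter reporter and SF1 expression vector; 0% = vehicle on cells with receptor and 100% = vehicle on cells lacking receptor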); conditions: cell-based SF1 luciferase reporter, at 3.6 µM, active compounds read high
[8] = VP16 transactivation reporter inhibitors, counter-screen for LRH-1 inverse agonist project, cell-based, luminescence, high throughput (AID 651615; in the data active = inhibition above about 33%); conditions: Gal4-VP16 luciferase reporter cells, at 3.6 µM, active compounds read high
[9] = test system: transactivating tegument protein VP16 (Human herpesvirus 1); assay: VP16 transactivation reporter inhibitors, counter-screen for SRC2 inhibitor project, cell-based, luminescence, single concentration (AID 652007); conditions: cell-based VP16 transactivation luciferase reporter, at 8.9 µM, active compounds read high
[10] = target: Nuclear receptor coactivator 2 (Homo sapiens) (UniProt Q15596); assay: SRC2 coactivator transcriptional activity inhibitors, confirmation, cell-based, luminescence, HEK293, triplicate (AID 652008;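 active = mean inhibition above 46.5%, the solvent-only control mean plus 3 SD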;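 note: 0% = DMSO-treated cells and 100% = Gossypol at 36 µM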); conditions: HEK293 GAL4-SRC2 luciferase reporter, at 8.9 µM, active compounds read high

Measured: inhibition

Nuclear receptor subfamily 5 group A member 2 (Homo sapiens), sequence (O00482 whole entry, looked up): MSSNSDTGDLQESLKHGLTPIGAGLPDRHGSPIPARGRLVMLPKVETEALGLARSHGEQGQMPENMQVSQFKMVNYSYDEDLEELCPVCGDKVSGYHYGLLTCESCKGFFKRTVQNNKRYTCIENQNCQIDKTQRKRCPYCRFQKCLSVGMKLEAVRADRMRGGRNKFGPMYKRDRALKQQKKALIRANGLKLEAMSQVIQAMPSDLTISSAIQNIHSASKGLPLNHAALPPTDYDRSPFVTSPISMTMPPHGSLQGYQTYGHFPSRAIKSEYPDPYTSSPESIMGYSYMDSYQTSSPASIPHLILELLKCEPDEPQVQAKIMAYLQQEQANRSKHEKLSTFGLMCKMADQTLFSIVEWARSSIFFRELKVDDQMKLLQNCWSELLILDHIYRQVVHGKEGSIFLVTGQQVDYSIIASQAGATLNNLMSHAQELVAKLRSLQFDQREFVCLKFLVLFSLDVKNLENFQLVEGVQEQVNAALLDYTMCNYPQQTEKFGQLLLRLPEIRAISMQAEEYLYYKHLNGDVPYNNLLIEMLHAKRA
Nuclear receptor coactivator 3 (Homo sapiens), sequence (Q9Y6Q9 whole entry, looked up, the tested form may be a part): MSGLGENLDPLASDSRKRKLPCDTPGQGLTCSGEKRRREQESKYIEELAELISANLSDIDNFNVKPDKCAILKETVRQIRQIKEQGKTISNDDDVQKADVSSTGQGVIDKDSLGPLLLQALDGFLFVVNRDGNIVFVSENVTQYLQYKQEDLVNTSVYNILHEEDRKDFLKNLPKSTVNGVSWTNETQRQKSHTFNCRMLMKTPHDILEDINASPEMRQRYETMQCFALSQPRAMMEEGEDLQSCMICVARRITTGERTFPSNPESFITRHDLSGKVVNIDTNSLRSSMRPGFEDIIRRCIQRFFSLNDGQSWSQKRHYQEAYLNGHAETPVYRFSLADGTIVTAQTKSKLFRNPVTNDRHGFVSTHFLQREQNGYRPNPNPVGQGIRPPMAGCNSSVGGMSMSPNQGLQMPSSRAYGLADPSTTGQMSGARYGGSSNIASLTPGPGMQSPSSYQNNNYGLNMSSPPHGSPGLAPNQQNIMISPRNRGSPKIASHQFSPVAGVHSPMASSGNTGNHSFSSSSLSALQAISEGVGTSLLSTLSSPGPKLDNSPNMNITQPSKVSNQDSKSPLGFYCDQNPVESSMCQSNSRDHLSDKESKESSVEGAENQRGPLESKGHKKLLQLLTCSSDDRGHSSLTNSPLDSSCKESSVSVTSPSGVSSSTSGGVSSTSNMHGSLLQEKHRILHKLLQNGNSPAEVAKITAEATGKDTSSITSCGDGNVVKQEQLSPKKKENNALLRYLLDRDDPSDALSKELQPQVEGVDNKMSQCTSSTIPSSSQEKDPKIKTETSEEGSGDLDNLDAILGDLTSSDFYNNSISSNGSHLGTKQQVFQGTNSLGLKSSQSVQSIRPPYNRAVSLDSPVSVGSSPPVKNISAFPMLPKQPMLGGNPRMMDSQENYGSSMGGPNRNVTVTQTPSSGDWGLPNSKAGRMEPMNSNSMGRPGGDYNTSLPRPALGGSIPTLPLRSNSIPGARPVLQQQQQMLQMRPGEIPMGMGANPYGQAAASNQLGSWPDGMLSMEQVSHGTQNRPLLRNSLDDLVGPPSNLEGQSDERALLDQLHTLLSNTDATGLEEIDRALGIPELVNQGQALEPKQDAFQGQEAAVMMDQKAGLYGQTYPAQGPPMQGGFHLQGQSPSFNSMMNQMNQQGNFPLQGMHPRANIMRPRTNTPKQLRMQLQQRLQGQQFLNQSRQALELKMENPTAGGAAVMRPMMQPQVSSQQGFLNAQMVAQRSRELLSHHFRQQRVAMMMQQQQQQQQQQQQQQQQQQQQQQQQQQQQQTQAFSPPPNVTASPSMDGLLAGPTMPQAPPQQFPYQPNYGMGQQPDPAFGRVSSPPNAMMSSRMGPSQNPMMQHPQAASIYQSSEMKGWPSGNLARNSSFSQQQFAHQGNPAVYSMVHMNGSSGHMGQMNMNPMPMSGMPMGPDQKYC
Nuclear receptor coactivator 1 (Homo sapiens), sequence (Q15788 whole entry, looked up, the tested form may be a part): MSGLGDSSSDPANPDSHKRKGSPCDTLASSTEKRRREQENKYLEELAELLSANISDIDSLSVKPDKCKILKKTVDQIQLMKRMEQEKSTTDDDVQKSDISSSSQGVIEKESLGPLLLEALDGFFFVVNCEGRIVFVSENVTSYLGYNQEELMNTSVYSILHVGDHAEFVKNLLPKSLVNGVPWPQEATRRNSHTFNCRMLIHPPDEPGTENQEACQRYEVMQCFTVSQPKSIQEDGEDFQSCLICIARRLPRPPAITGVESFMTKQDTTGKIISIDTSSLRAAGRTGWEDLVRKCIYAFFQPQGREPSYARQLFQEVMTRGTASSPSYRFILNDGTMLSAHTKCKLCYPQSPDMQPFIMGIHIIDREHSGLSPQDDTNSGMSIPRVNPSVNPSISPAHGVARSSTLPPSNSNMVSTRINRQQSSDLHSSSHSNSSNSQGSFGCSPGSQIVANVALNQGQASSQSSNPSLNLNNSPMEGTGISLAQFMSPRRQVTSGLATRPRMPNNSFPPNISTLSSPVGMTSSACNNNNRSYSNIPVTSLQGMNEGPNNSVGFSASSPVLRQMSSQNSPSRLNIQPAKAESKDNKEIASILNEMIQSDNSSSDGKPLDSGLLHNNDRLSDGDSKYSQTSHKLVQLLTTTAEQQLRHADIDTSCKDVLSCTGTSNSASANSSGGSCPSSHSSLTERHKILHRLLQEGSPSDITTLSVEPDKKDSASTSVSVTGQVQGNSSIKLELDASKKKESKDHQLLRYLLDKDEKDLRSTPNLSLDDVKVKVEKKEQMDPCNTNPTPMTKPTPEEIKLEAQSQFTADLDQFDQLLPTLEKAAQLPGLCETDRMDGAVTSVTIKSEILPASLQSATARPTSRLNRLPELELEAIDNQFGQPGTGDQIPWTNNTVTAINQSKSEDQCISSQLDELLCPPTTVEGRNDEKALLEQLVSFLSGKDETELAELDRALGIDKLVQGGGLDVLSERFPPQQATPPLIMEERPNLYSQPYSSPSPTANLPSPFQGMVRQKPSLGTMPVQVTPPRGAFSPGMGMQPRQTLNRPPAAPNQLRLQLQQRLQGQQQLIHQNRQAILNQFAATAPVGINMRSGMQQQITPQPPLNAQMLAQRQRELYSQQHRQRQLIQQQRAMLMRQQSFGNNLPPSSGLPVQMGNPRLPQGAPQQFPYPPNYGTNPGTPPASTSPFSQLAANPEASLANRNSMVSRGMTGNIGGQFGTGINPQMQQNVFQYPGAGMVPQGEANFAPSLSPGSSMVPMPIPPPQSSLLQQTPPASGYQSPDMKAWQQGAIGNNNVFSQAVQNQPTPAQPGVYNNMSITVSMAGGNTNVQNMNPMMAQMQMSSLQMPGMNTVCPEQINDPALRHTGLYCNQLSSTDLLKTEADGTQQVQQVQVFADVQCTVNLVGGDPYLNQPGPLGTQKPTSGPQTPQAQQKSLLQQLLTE
Nuclear receptor coactivator 2 (Homo sapiens), sequence (Q15596 whole entry, looked up, the tested form may be a part): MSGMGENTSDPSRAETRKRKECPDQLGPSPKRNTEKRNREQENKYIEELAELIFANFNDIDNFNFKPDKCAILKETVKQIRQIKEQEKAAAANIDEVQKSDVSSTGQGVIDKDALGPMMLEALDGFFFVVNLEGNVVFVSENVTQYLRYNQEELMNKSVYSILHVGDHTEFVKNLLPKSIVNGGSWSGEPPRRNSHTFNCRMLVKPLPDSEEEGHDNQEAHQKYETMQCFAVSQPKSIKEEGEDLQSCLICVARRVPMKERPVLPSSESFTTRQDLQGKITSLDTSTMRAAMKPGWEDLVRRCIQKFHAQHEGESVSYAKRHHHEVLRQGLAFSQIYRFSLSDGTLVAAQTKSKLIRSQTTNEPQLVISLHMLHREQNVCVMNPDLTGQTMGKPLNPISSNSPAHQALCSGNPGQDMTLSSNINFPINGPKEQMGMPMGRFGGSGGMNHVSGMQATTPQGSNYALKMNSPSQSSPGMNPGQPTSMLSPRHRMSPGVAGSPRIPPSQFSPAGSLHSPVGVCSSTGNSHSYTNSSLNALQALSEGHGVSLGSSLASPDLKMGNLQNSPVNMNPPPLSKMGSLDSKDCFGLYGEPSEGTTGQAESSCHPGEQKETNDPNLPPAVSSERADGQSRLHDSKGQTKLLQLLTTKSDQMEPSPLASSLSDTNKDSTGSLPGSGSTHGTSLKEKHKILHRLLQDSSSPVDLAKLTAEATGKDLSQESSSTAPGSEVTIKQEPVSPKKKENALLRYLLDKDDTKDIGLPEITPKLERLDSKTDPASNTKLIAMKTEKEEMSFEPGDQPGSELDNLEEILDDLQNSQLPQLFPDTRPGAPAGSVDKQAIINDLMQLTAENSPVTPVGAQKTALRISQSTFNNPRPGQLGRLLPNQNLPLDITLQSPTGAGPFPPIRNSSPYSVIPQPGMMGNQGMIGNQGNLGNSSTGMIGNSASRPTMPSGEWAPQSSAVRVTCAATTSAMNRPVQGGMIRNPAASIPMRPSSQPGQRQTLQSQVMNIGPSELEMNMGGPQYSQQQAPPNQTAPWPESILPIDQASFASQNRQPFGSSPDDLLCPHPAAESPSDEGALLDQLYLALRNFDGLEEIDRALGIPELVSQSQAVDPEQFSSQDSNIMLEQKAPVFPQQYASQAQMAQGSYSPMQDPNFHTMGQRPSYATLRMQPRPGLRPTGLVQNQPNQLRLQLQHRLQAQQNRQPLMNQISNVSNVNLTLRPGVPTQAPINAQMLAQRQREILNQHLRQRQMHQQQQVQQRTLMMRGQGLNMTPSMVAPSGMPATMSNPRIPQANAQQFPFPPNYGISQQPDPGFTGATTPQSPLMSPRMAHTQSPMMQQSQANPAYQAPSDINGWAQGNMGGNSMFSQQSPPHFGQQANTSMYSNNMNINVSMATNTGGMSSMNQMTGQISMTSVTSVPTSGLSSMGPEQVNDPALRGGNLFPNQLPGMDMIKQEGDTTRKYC

O=C(OCCC12CC3CC(CC(C3)C1)C2)c1ccc(NCc2cc(O)ccc2O)cc1
inactive: [2] 25.4% | [3] 11.1%
active: [1] 88.1% | [4] 57.7% | [5] 72.6% | [6] 80.7% | [7] 75.3% | [8] 83.8% | [9] 97.1% | [10] 98.4%

COC(=O)c1ccc2nc(Nc3nc4c(F)cc(F)cc4s3)sc2c1
active: [2] 40.6% | [4] 36.7% | [5] 28.2% | [10] 61.1%
inactive: [1] 23.9% | [3] -34.6% | [6] -92.1% | [7] 25.5% | [8] -29.2% | [9] -2.64%

CCCc1ccc(-c2ccc(/C=C/C(=O)O)cc2)nc1
active: [1] 76% | [2] 71.9% | [3] 70.6% | [4] 67.7% | [5] 77.9% | [6] 85.6% | [7] 76.9% | [8] 68.6% | [9] 85.7% | [10] 94.6%

COc1cc(OC)cc(-c2cc3nc(C)c(CCC(=O)O)c(C)n3n2)c1
active: [1] 66.4% | [2] 69.9% | [3] 55.8% | [4] 64.1% | [5] 64.9% | [6] 76.4% | [7] 71% | [8] 69% | [9] 89.9% | [10] 93.3%

CCC1=C(CC2NCCc3ccccc32)CC2c3cc(OC)c(OC)cc3CCN2C1 (stereo not given)
active: [1] 90.6% | [2] 84.9% | [3] 63.7% | [4] 85.7% | [5] 87.4% | [6] 98.3% | [7] 88.3% | [8] 93.9% | [9] 47.1% | [10] 52.6%

O=C(CCl)Nc1cc(SCC(O)CO)cc([N+](=O)[O-])c1 (stereo not given)
active: [1] 91.6% | [2] 72.7% | [3] 56.9% | [4] 78.6% | [5] 95.8% | [6] 110% | [7] 97.7% | [8] 98.2% | [9] 79% | [10] 67.5%

Cc1cc(C)c2c(N)c(C(=O)Nc3ncc(C)s3)sc2n1
inactive: [3] -42.2% | [4] 24.3% | [6] 14.3% | [8] 4.69%
active: [1] 49.7% | [2] 34.4% | [5] 36.9% | [7] 55.7% | [9] 55.6% | [10] 77.2%
